TRPML1 inh = human mucolipin-1 channel inhibition; activity change, negative = inhibition, % (test concentration not listed); TRPML1-inducible cells, Ca2+ dye fluorescence, FDSS; hits give low values; inhibition of EC80 agonist-evoked calcium signal; Q9GZU1; 0.02% of 390,000 active; AID 624415; in the data active means activity change below about -50%; inconclusive means between about -30% and that limit;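 further: stimulus is agonist 54-4 at its EC80 concentration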
Target sequence (Q9GZU1 whole entry, looked up): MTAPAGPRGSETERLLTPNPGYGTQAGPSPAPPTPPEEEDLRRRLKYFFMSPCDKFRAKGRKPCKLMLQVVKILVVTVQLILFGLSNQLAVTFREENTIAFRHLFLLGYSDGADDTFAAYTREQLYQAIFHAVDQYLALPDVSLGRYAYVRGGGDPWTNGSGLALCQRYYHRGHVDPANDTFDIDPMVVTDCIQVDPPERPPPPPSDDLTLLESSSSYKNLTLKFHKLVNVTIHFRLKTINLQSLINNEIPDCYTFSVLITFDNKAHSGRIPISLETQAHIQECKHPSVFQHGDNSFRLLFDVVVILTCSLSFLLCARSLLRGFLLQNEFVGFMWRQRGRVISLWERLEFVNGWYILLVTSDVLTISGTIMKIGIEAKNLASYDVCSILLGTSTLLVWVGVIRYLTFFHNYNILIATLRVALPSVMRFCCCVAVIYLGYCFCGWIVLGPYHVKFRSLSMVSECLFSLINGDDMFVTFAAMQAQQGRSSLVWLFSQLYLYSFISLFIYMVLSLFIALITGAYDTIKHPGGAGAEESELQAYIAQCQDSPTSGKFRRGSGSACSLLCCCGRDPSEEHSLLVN
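Tet-induced TRPML1-DL cells loaded with Ca8 no-wash calcium dye were read kinetically on FDSS. Compound addition was followed by EC80 agonist 54-4 (4 uM final); inhibition was read over 110 s.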
TRPML1 ag = human mucolipin-1 channel agonism | 0.12% of 410,000 active | TRPML1-expressing cells, Ca2+ dye fluorescence, FDSS | AID 624414 | activation, % (test concentration not listed) | Q9GZU1; in the data active means activation above about 50%; inconclusive means mostly about 30% to 49%
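Cells: TRPML1-DL, 1X Tet inducer, ~16 h at 37 degrees C/5% CO2. Dye: ABD Ca8 no-wash + quencher, 45-90 min RT. Read: 10 s baseline, compound add, 110 s agonist phase; 54-4 EC80 (4uM final), 110 s antagonist phase.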
TRPV1 PAM = potentiators of human vanilloid receptor 1 (TRPV1); TRPV1-expressing cells, Fluo-8 calcium influx, capsaicin EC20 potentiation; potentiation, % at 8.33 µM; Q8NER1; 0.02% of 320,000 active; AID 540277; in the data active means potentiation above about 80%; inconclusive means between about 30% and that limit
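Cells expressing TRPV1 were dye-loaded with Fluo-8 and read kinetically: 10 s baseline, 3 min after compound (agonist portion), then 2 min after EC20 capsaicin (allosteric enhancer portion). Calcium-bound dye fluorescence at 480/520 nm.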
TRPV1 ag = human TRPV1 agonism | TRPV1-expressing cells, Fluo-8 calcium influx, agonist mode | activation, % at 8.33 µM | 0.19% of 320,000 active | AID 540275; in the data active means activation above about 80%; inconclusive means between about 30% and that limit
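Cells expressing TRPV1 were dye-loaded with Fluo-8 and read kinetically: 10 s baseline, 3 min after compound (agonist portion), then 2 min after EC20 capsaicin (allosteric enhancer portion). Calcium-bound dye fluorescence at 480/520 nm.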
Large screens that a line does not name were inactive. Rows were chosen to be rich in hits. Some 0.31% of all compounds tested hit in one or more screens of this group.

O=C(O)c1cccc(N2C(=O)c3cccc4c(Cl)ccc(c34)C2=O)c1	none
Nc1cccc(N2C(=O)c3cccc4c(N)ccc(c34)C2=O)c1	TRPML1 ag 55
CC(=O)Nc1ccc(N/C(N)=N/c2nc(C)cc(C)n2)cc1	none
Cc1cc(C)nc(/N=C(\N)Nc2ccc(SC(F)F)cc2)n1	TRPML1 ag 54
O=C(NCc1ccccc1Cl)C1CCCN(c2ncnc3c2nc2n3CCCCC2)C1 (centres undefined)	TRPV1 ag 80.7
O=C(Cn1c(=O)nc(-c2ccccc2)c2ccccc21)NCCc1ccccc1	none (no result: TRPV1 PAM, TRPV1 ag)
COc1ccc(C(=O)Nc2cc3c4c(c2)CC(=O)N4CCC3)c(OC)c1	none
O=C(c1cc(COc2ccc(F)cc2Cl)on1)N1CCCCCC1	none
CCCOc1ccc(C(=O)NNC(=S)NC(=O)c2cccs2)cc1	TRPML1 ag 53.4
O=C(COC(=O)C12CC3CC(CC(C3)C1)C2)Nc1ccc2[nH]c(=O)[nH]c2c1	TRPV1 ag 92.5
COc1ccc(OC)c(CNC(=O)c2ccc(Sc3ccc(Cl)cc3)c(NC(C)=O)c2)c1	none (no result: TRPV1 PAM, TRPV1 ag)
CCOC(=O)[C@H]1[C@H]2COc3ccc(Br)cc3[C@@H]2N2C(=O)c3ccc(C)cc3NC(=O)[C@@]12C	TRPV1 ag 80.5
COc1cccc(CN(Cc2ccco2)C(c2ccc(F)cc2)c2nnnn2C(C)(C)C)c1 (centres undefined)	TRPML1 ag 106
O=C(NCc1cccnc1)[C@@H]1CC=C[C@@H]2CCN(C3CCCCC3)C(=O)[C@@H]21	none (no result: TRPML1 inh, TRPV1 PAM, TRPV1 ag)
CC(C)CCN1C(=O)c2cccc3c(N)ccc(c23)C1=O	TRPML1 ag 89 (no result: TRPV1 PAM, TRPV1 ag)
Cc1cccc(C(=O)n2nc(-c3cccnc3)nc2NCc2ccc(F)cc2)c1	none (no result: TRPV1 PAM, TRPV1 ag)
CC[N+](C)(C)c1ccc(/C=C/c2ccnc3ccccc23)cc1	none (no result: TRPML1 inh, TRPV1 PAM, TRPV1 ag)
Cc1ccc(NC(=O)c2oc3ccccc3c2NC(=O)C2CC2)cc1	TRPV1 ag inconclusive
O=C(Nc1cccc2ccccc12)c1cnn2c1NC(=C1CC1)C=C2C(F)F	none (no result: TRPML1 inh, TRPV1 PAM, TRPV1 ag)
CC(C)(C)c1ccc(OCc2ccc(C(=O)NN)o2)cc1	TRPV1 ag 123.4
CC(C)c1ccc(Cn2cnc3c(cnn3C(C)(C)C)c2=O)cc1	none (no result: TRPV1 PAM, TRPV1 ag)
Nc1ccc2c3c(cccc13)C(=O)N(c1ccccc1)C2=O	TRPML1 ag 94
Cc1ccc2c(/C=C/c3c[nH]c4ccccc34)ccnc2c1C	none (no result: TRPML1 inh, TRPV1 PAM, TRPV1 ag)
CN(C)c1ccc2c3c(cccc13)C(=O)N(c1ccccc1)C2=O	none (no result: TRPML1 inh, TRPML1 ag)
COc1ccc(OC)c(-c2c3cc(O)c(=O)cc-3oc3cc(O)c(O)cc23)c1	TRPML1 ag 147.4
CCOC(=O)[C@H]1[C@H]2COc3ccccc3[C@@H]2N2C(=O)c3ccc(C)cc3NC(=O)[C@@]12C	TRPV1 ag 92.6
CCOC(=O)[C@H]1[C@H]2COc3ccc(Br)cc3[C@@H]2N2C(=O)c3ccc(F)cc3NC(=O)[C@@]12C	TRPV1 ag inconclusive
CCCN1C(=O)/C(=C/c2ccc(N3CCOCC3)cc2)NC1=S	TRPV1 ag inconclusive
C[C@@]12C=Cc3occc3[C@H]1CC[C@]13CC(=O)[C@@H](CC[C@H]12)C3	none (no result: TRPV1 PAM, TRPV1 ag)
Cc1ccc(CNC(=O)CO/N=C/c2ccc(C(C)(C)C)cc2)cc1	TRPV1 ag inconclusive
N#C/C(=C\c1coc2ccc(O)cc2c1=O)C(=O)Nc1nc2ccccc2s1	TRPML1 ag 72.4, TRPV1 ag inconclusive
CC1CCC(NC(=O)c2ccc(CS(=O)(=O)c3c(Cl)cccc3Cl)o2)CC1 (centres undefined)	none (no result: TRPV1 PAM, TRPV1 ag)
Cc1ccc(CNC(=O)Cc2ccc(-n3cccc3)cc2)cc1	none
COc1ccc(C(=O)Nc2ccc3ccccc3c2)cc1	TRPV1 ag 96
COc1ccc2nc(NC(=O)c3ccc(-n4nc(C)cc4C)cc3)sc2c1	TRPML1 ag 68
COc1ccc(C(=O)Nc2nc3ccccc3s2)cc1	TRPV1 ag 96
COc1cc2nc(CCc3nc4cc(OC)c(OC)cc4[nH]3)[nH]c2cc1OC	none (no result: TRPML1 inh, TRPV1 PAM, TRPV1 ag)
COc1nc(Nc2ccc(C(C)C)cc2)nc(OC)n1	none
CCCc1nnc(SCc2cc(=O)c3c(C)cc(C)cc3[nH]2)n1C	none (no result: TRPV1 PAM, TRPV1 ag)
CCOC(=O)c1[nH]c(C)c(C(=O)c2ccc(C)cc2)c1C	TRPV1 ag 89.6
N#Cc1ccc(NC(=O)COc2ccccc2C(=O)Nc2ccccc2)cc1	none (no result: TRPML1 inh, TRPV1 PAM, TRPV1 ag)
CCOC(=O)c1[nH]c(C)c(C(=O)NCc2ccc(C)cc2)c1C	none

Screens from PubChem BioAssay.
